{"source": "ChEMBL document CHEMBL3988442", "about": "“University of Dundee, Small-Polar-MMV Screening Library” (2021)", "note": "In all, about 38,000 compounds went through this assay and about 1,200 (3.2%) showed an effect of 50% or more. The median lay at about -58%. The entries come from a sample that favours strong results as a whole."}
{"test_system": "Plasmodium falciparum", "assay": "Calibr Malaria Delayed Death Assay SOP", "format": "functional, organism-based", "design": "scale not given: in the data most compounds retested in dose-response had high values", "details": "concentration 4.99e-06 (unit not given; other assays of the set use mol/L)", "units": {"Percent Effect": "%"}}
{"smiles": "Cc1cccc2c1OCCCC2NCc1nnc2n1CCCCC2", "note": "(centres undefined)", "Percent Effect": -75.07}
{"smiles": "CN(C)CCNC(=O)c1nc2c(s1)CCCN2C(=O)C1CC1.O=C(O)C(F)(F)F", "Percent Effect": 21.8}
{"smiles": "Clc1cc(Cl)cc(CN2CCC(NCc3ncc[nH]3)CC2)c1", "Percent Effect": 83.8}
{"smiles": "CN(Cc1ccccc1)CC(C)(C)NC(=O)c1ccon1", "Percent Effect": -38.2}
{"smiles": "N#Cc1cccc(CN2C(=O)C3(CCNCC3)Nc3ccccc32)c1", "Percent Effect": 66.93}
{"smiles": "CCC(CC)CN1CCN(CC(=O)Nc2ccc3nsnc3c2)CC1", "Percent Effect": 27.19}
{"smiles": "Cc1nnc(SCc2cccc(F)c2)n1CC(N)=O", "Percent Effect": -112.6}
{"smiles": "N#Cc1ccc(N2CCCC3(CCN(c4cccnc4)CC3)C2)cc1.O=C(O)C(F)(F)F", "Percent Effect": -71.51}
{"smiles": "O=c1[nH]cnc2[nH]c(N3CCCCC3)nc12", "Percent Effect": -26.61}
{"smiles": "CC(C)COCCNC1CCN(c2ccccn2)CC1", "Percent Effect": 60.11}
{"smiles": "Cc1cccc(CS(=O)(=O)NCc2nn(C)c3c2COCC3)c1", "Percent Effect": -48}
{"smiles": "O=C(NC1CCCN(CCCc2ccccc2)C1)c1ccc(Cl)s1", "note": "(centres undefined)", "Percent Effect": 59.33}
{"smiles": "Cc1cc(NC(=O)Cc2ccccc2O)c[nH]c1=O", "Percent Effect": -29.46}
{"smiles": "Cc1cnc(CN2CCN(c3ccnc(-c4ccccc4)n3)CC2)cn1", "Percent Effect": -117.9}
{"smiles": "CCCS(=O)(=O)N1CCC2(CC1)CC(Nc1ncccn1)CO2", "note": "(centres undefined)", "Percent Effect": -70.84}
{"smiles": "O=C1NCCCCC1Sc1ccccc1F", "note": "(centres undefined)", "Percent Effect": -25.7}
{"smiles": "Cc1cc(C)nc(NC2CCc3nc(C)nn3C2)n1", "note": "(centres undefined)", "Percent Effect": -11.11}
{"smiles": "COc1ccc(C2CCCCCN2S(N)(=O)=O)cc1", "note": "(centres undefined)", "Percent Effect": -81.61}
{"smiles": "CSCCC(Nc1nc(C)cc(C)n1)C(=O)NC(C)(C)CO", "note": "(centres undefined)", "Percent Effect": -11.3}
{"smiles": "O=C(O)C(F)(F)F.O=C(O)C(F)(F)F.c1cc2c(cc1CN1CC[C@H]3CO[C@H](CN4CCCC4)[C@H]3C1)OCO2", "Percent Effect": 77.9}
{"smiles": "CCCn1ccnc1CN1CCC(O)(CN2CCCCC2)C1", "note": "(centres undefined)", "Percent Effect": 17.5}
{"smiles": "Cc1nc(CN2CCCC2Cn2cccn2)nc2ccccc12", "note": "(centres undefined)", "Percent Effect": 55.28}
{"smiles": "Cc1sc2ncnc(N3CCCC3Cn3cccn3)c2c1C", "note": "(centres undefined)", "Percent Effect": -55.32}
{"smiles": "O=C(NCc1ccco1)[C@H]1C[C@H]2OCC[C@H]2N(C(=O)c2ccnnc2)C1", "Percent Effect": -30.68}
{"smiles": "Cc1ccc(CN2Cc3nccn3CC(Cn3cncn3)C2)s1.O=C(O)C(F)(F)F", "note": "(centres undefined)", "Percent Effect": -180.8}
{"smiles": "O=C(O)CCC(=O)N1CCC(c2noc3cc(F)ccc23)CC1", "Percent Effect": -92.3}
{"smiles": "COc1ccc(COCC(O)CNC(=O)c2cc(C)oc2C)cc1", "note": "(centres undefined)", "Percent Effect": -54.86}
{"smiles": "NC(=O)CNC1(c2ccc(Cl)cc2)CCCC1", "Percent Effect": -116.4}
{"smiles": "O=C1CCC(=O)N1CCn1nnc(-c2ccc(Br)cc2)n1", "Percent Effect": -91.28}
{"smiles": "N#CCCN(Cc1ccco1)C(=O)CN1CCCC1c1cccs1", "note": "(centres undefined)", "Percent Effect": 2.269}
{"smiles": "Cc1cc(C(=O)Nc2cccn(Cc3ccc(F)cc3)c2=O)on1", "Percent Effect": -10.66}
{"smiles": "COCCc1noc(CN2CC(Cc3ccccc3)CC2=O)n1", "note": "(centres undefined)", "Percent Effect": -62.6}
{"smiles": "CN(C)c1ccnc(N2CCC(NCCOc3ccccc3)CC2)n1", "Percent Effect": 59.77}
{"smiles": "CS(=O)(=O)NCC1CCCCN1Cc1cccc(C#N)c1", "note": "(centres undefined)", "Percent Effect": -99.98}
{"smiles": "CN1CCC(N2CCC(C(=O)N(C)C)CC2)CC1.O=C(O)C(F)(F)F.O=C(O)C(F)(F)F", "Percent Effect": -35.37}
{"smiles": "COc1ccc(OC)c(CN2CCC(c3cc(O)nc(C)n3)C2)c1", "note": "(centres undefined)", "Percent Effect": -6.514}
{"smiles": "Cc1nc(NCC23CCCN2CCC3)cc(C2CCCNC2)n1", "note": "(centres undefined)", "Percent Effect": -55.92}
{"smiles": "COc1cc(C(=O)N(Cc2ccco2)C2CC2)cc(OC)c1OC", "Percent Effect": -36.86}
{"smiles": "CSCC[C@@H](CO)NC(=O)c1sc(-c2ccc(Cl)cc2)nc1C", "Percent Effect": -102.9}
{"smiles": "O=C(CN1CCCC1Cn1cncn1)NCC1(c2ccccc2)CC1", "note": "(centres undefined)", "Percent Effect": -28.68}
{"smiles": "COc1ccc(C2(C(=O)NC3CCc4nccn4C3)CCCC2)cc1", "note": "(centres undefined)", "Percent Effect": 46.07}
{"smiles": "O=C(N[C@@H]1CN(Cc2cccc(F)c2)C[C@H]1O)c1cscn1", "Percent Effect": -187.1}
{"smiles": "CCOC(C)C(=O)Nc1ccnn1-c1ccccc1C", "note": "(centres undefined)", "Percent Effect": -113.5}
{"smiles": "CSc1ccc(-c2nc(CN3CCC(CN)C3)c(C)o2)cc1", "note": "(centres undefined)", "Percent Effect": 88.32}
{"smiles": "CCc1cnc2c(c1NCc1ccc(OC)cc1)c(=O)n(C)c(=O)n2C", "Percent Effect": -5.547}
{"smiles": "CN1CCC(NCC2(O)CCCN(Cc3ccccc3F)C2=O)CC1", "note": "(centres undefined)", "Percent Effect": 4.135}
{"smiles": "Cn1cc(CNCCNC(=O)Cc2ccccc2)c(-c2cccnc2)n1", "Percent Effect": 7.378}
{"smiles": "CCOc1ccc(Cl)cc1C(C(=O)O)N1CCCC1", "note": "(centres undefined)", "Percent Effect": -0.3366}
{"smiles": "Cc1cnc(N2CCN(C)CC2)nc1-c1ccnn1C", "Percent Effect": -103.6}
{"smiles": "CCN(C)S(=O)(=O)NCC1(c2cccc(Br)c2)CC1", "Percent Effect": -108.3}
{"smiles": "CCCc1nnc(N2CCN(c3ccccc3F)CC2)o1", "Percent Effect": -72.7}
{"smiles": "Cn1cccc1C(CNC(=O)COc1ccc(Cl)cc1Cl)N1CCCC1", "note": "(centres undefined)", "Percent Effect": 74.07}
{"smiles": "O=C(N1CCOCC1)[C@@]12CCO[C@@H]1CCN(Cc1cccc(F)c1)C2.O=C(O)C(F)(F)F", "Percent Effect": -31.47}
{"smiles": "COCCC1COC2(CCN(C(=O)c3cccnc3)CC2)C1.O=C(O)C(F)(F)F", "note": "(centres undefined)", "Percent Effect": -117.3}
{"smiles": "CC1CCC(NC(=O)NCC(C)(C)CCS(C)(=O)=O)CC1", "note": "(centres undefined)", "Percent Effect": -129.7}
{"smiles": "Cn1cc(CNCCOc2ccc(F)c(F)c2)c(-c2cccnc2)n1", "Percent Effect": 53.44}
{"smiles": "Cc1sc(CS(C)(=O)=O)nc1-c1ccc(Cl)cc1", "Percent Effect": -81.11}
{"smiles": "CCC(CC)NC(=O)c1cccnc1N1CCCC1c1ccccn1", "note": "(centres undefined)", "Percent Effect": -135.6}
{"smiles": "O=C(Nc1cccc2c1CCCC2)c1cccnc1N1CCCNCC1", "Percent Effect": 53.52}
{"smiles": "CN1CCC2(CC1)CC(NC(=O)c1csnn1)c1ccccc1O2.O=C(O)C(F)(F)F", "note": "(centres undefined)", "Percent Effect": -14.05}
{"smiles": "NC(CC1CCCC1)c1ccc(Oc2ccccc2)cc1", "note": "(centres undefined)", "Percent Effect": 80.17}
{"smiles": "CCOCCN1CCN(CC(O)c2ccc(C(F)(F)F)cc2)CC1", "note": "(centres undefined)", "Percent Effect": 21.93}
{"smiles": "CN1CCC2(CC1)CN(C(=O)c1ccncc1)Cc1ccccc12", "Percent Effect": -65.66}
{"smiles": "CCc1ccc2nc(C)cc(C(=O)N[C@@H]3CCCNC3)c2c1", "Percent Effect": 64.11}
{"smiles": "Cn1cnc(S(=O)(=O)NCCC(O)c2ccc3c(c2)OCO3)c1", "note": "(centres undefined)", "Percent Effect": -141.1}
{"smiles": "CC(C)c1nc(CN(C)CC2CCN(CCO)CC2)no1", "Percent Effect": -37.31}
{"smiles": "Cc1ccnc(NC(=O)c2cccc(OCc3nnnn3C)c2)c1", "Percent Effect": -241.7}
{"smiles": "COc1ccc(N2CCN(C(=O)CCc3n[nH]c(C)n3)CC2=O)cc1", "Percent Effect": -47.6}
{"smiles": "O=C1CCCCN1CCC(=O)N1CCCCC1c1ccc(F)cc1", "note": "(centres undefined)", "Percent Effect": -57.96}
{"smiles": "O=C(NCCN1CCOCC1)C1=NOC2(CCN(Cc3nccs3)C2)C1", "note": "(centres undefined)", "Percent Effect": -143.8}
{"smiles": "N#CC1COCCN1C(=O)c1ccc2cc[nH]c2c1", "note": "(centres undefined)", "Percent Effect": -76.07}
{"smiles": "CC[C@H]1CN2CC[C@H]1C[C@@H]2CNCc1ccc(OC)cc1", "Percent Effect": 6.891}
{"smiles": "Cc1cccc(CS(=O)(=O)NCC(O)Cc2ccccc2)c1", "note": "(centres undefined)", "Percent Effect": -12.6}
{"smiles": "CCOCC1CN(CC2CC2)Cc2nn(C)cc21.O=C(O)C(F)(F)F", "note": "(centres undefined)", "Percent Effect": -95.19}
{"smiles": "Cc1cc(C(=O)N(C)CCCn2cccn2)nc(N)n1", "Percent Effect": -80.13}
{"smiles": "Cn1cncc1CNC1CC2(CCN(CC3CC3)CC2)c2ccccc21.O=C(O)C(F)(F)F.O=C(O)C(F)(F)F", "note": "(centres undefined)", "Percent Effect": -88.17}
{"smiles": "Cc1ncsc1C(=O)NCCNc1ncccc1C#N", "Percent Effect": -35.74}
{"smiles": "CS(=O)(=O)NCc1nnc2n1CCN(Cc1nccs1)C2", "Percent Effect": -79.56}
{"smiles": "COc1ccc(C(O)CN2CC(n3nc(C)cc3C)C2)cc1", "note": "(centres undefined)", "Percent Effect": 47.1}
{"smiles": "CN1[C@H](CN2CCCC2)C[C@@H]2CN(C(=O)Cc3cccs3)CC[C@@H]21.O=C(O)C(F)(F)F.O=C(O)C(F)(F)F", "Percent Effect": -31.64}
{"smiles": "CC(O)CCN(C)C(=O)Nc1cccc(F)c1", "note": "(centres undefined)", "Percent Effect": -108.7}
{"smiles": "COCC(=O)N1CCc2ccccc2C12CCNCC2.Cl", "Percent Effect": -57.82}
{"smiles": "CCSc1cc(C(=O)NCCC(=O)N(C)C)ccn1", "Percent Effect": -118.1}
{"smiles": "O=C(O)CCc1nc2nccc(-c3ccc(F)cc3)n2n1", "Percent Effect": -150.8}
{"smiles": "CCc1nc(Nc2cccc(C(=O)NC)c2)c2c(n1)c(C)nn2CC", "Percent Effect": -106.8}
{"smiles": "CC(C)Oc1cccc(C(O)CNC(=O)NCc2cccs2)c1", "note": "(centres undefined)", "Percent Effect": -103.2}
{"smiles": "CC(C)N1C[C@@H](CO)[C@H](c2ccccc2)S1(=O)=O", "Percent Effect": -2.146}
{"smiles": "CCS(=O)(=O)NC1CCCN(c2cc(C)ccc2F)C1=O", "note": "(centres undefined)", "Percent Effect": 0.205}
{"smiles": "Cc1c(F)cc(C(=O)O)cc1S(=O)(=O)Nc1ccc(F)c(C#N)c1", "Percent Effect": -35.67}
{"smiles": "COCCC1(CNC(=O)Nc2ccnc(C)c2)CCCC1", "Percent Effect": 72.21}
{"smiles": "CCn1cncc1C1CC(=O)Nc2c1c(C)nn2-c1ccc(C)cc1", "note": "(centres undefined)", "Percent Effect": -199.9}
{"smiles": "CCc1c(C)n(CCC#N)c2nc3ccccc3n2c1=O", "Percent Effect": -59.08}
{"smiles": "COc1ccccc1CCN[C@@H]1c2ccccc2C2(CCNCC2)[C@H]1O", "Percent Effect": 81.73}
{"smiles": "CN(C)[C@@H]1CCN(c2ncccn2)[C@H]1Cc1cccnc1.O=C(O)C(F)(F)F.O=C(O)C(F)(F)F", "Percent Effect": 10.59}
{"smiles": "CCS(=O)(=O)N1CC[C@@H]2[C@H](CC1)N(Cc1cccnc1)CCS2(=O)=O.O=C(O)C(F)(F)F.O=C(O)C(F)(F)F", "Percent Effect": -78.89}
{"smiles": "CC(C)c1nc(CNC2CCCN(c3cccnn3)C2)no1", "note": "(centres undefined)", "Percent Effect": -23.44}
{"smiles": "O=C(CCNCc1cccc2c1OCCCO2)NC1CCCC1", "Percent Effect": 12.04}
{"smiles": "Cc1n[nH]c(C)c1CNC(=O)N1CCCC(Cc2nccn2C)C1", "note": "(centres undefined)", "Percent Effect": -135.2}
{"smiles": "Cc1nc2c(N3CCN(Cc4ccccc4)CC3)nc(N)nc2n1C", "Percent Effect": -81.58}
